Screening data: PubChem, National Center for Advancing Translational Sciences (NCATS)
Only some compounds are listed: those with a hit (about 6.6% of all), similar ones and a draw of the others.
HT1080NT lethal = qHTS for induction of synthetic lethality in tumor cells producing 2HG: qHTS for the HT-1080-NT fibrosarcoma cell line. HT-1080-NT fibrosarcoma viability, CellTiter-Glo ATP luminescence, 48 h. Potency, µM (doses to about 46.1 µM), most hits filed as cytotoxic. 360,000 compounds, 1.6% hits;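 also: NT is the 2HG producing partner of a matched IDH1 knockdown line; nearly all actives have a fitted effect of over 55% in size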
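Viability by CellTiter-Glo luminescence after 48 h compound exposure at 37C of HT-1080-NT cells (750/well, RPMI, 5% FBS). % activity scaled between DMSO wells and medium-only wells, then curve-fitted and categorized by curve class.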
KB-3-1 tox = qHTS assay for MDR1-selective chemotherapeutics: Primary screen using the parental adenocarcinoma cell KB-3-1. KB-3-1 viability, CellTiter-Glo ATP luminescence, 72 h. Potency, µM (series often up to 46.1 µM), most hits filed as cytotoxic. 400,000 compounds, 1.4% hits; also: nearly all actives have a fitted effect of over 60% in size
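KB-3-1 parental drug-naive adenocarcinoma cells in DMEM/10% FBS, incubated 72 h at 37 C with pin-transferred compounds across a concentration series. Viability by CellTiter-Glo luminescence; concentration-response curves fitted after normalization.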
KB-V1 cytotox = qHTS assay for MDR1-selective chemotherapeutics: Primary screen using the drug-selected MDR subline cells KB-V1. 400,000 compounds, 3.4% hits. AID 1347076, 2019. Potency, µM (top dose mostly 46.1 µM), actives largely listed as cytotoxic. KB-V1 MDR cells viability, CellTiter-Glo, 72 h; also: nearly all actives have a fitted effect of over 60% in size
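In this primary screen, KB-V1 cells overexpressing P-gp are incubated with library compounds (lowest to highest concentration) for 72 h at 37 degrees C before a luminescent ATP viability read.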
HepG2 viability = qHTS for Inhibitors of TGF-b: Cytotox Counterscreen; HepG2 CAGA-GFP viability, ATP luminescence, 18 h; Potency, µM (highest dose often 46.1 µM), most hits filed as cytotoxic; 410,000 compounds, 0.76% hits; AID 588856, 2011
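HepG2 CAGA-GFP cells (1000/well, DMEM with 1% FBS) received compound, then TGF-beta at 500 pg/mL final, and were incubated 18 hours at 37 degrees C. Viability was read by CellTiter-Glo luminescence. Media-only wells were set as complete cell-killing and DMSO as no toxicity.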
TGFb SMAD3 inh = qHTS for Inhibitors of TGF-b; 410,000 compounds, 1.2% hits; HepG2 CAGA-GFP TGF-b/SMAD3 reporter, GFP fluorescence, 18 h; TGF-beta stimulated, 500 pg/mL final; Potency, µM (titrated, usually from 46.1 µM), usual class: inhibitors; also: nearly all actives have a fitted effect of over 65% in size
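GFP signal (ex488/em500-530) from TGF-beta-stimulated HEPG2 CAGA-GFP cells, 500 pg/mL final, 18 h at 37 degrees C in DMEM plus 1% FBS, normalized to unstimulated and DMSO-stimulated controls.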
HT1080 IDH1KD tx = qHTS for induction of synthetic lethality in tumor cells producing 2HG: qHTS for the HT-1080-IDH1KD cell line | HT-1080 IDH1 knockdown viability, ATP luminescence, 48 h | Potency, µM (highest dose often 46.1 µM), most hits filed as cytotoxic | 360,000 compounds, 2% hits
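In this qHTS, HT-1080 cells depleted of IDH1 are exposed for 48 h at 37 °C to compound titrations. Toxicity is scored from CellTiter-Glo luminescence, with DMSO as full viability and medium alone as none.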
A number is an active result; n = inactive; u = inconclusive; x = no result given; [ ] = remark or other dose. Calls follow the shape of the dose curve; as a rule, active = well fitted curve in the direction sought with a large enough effect; inconclusive = small, poorly fitted or top-dose-only effect, or another doubt; inactive = no such curve, though single readings can be large; an effect the other way counts as inactive or inconclusive.

SMILES	HT1080NT lethal	KB-3-1 tox	KB-V1 cytotox	HepG2 viability	TGFb SMAD3 inh	HT1080 IDH1KD tx
Cc1ccc(C(=O)Nc2nc3ccc(S(C)(=O)=O)cc3s2)o1	21µM	n	n	n	n	u
Cc1nc(N)nc(N)c1-c1ccc(Cl)c(Cl)c1	u	u	n	0.63µM	u	0.58µM
CCN1CCN(Cc2ccc(NC(=O)c3ccc(C)c(NC(=O)c4ccc5n[nH]nc5c4)c3)cc2C(F)(F)F)CC1	n	n	n	n	u	n
O=C(NCCc1ccccc1)c1sc2ncccc2c1-n1cccc1	x	u	n	n	u	x
Cc1ccc2[nH]c(=O)c3cc(C(=O)NCc4cccc(Cl)c4)sc3c2c1	x	n	n	n	n	x
CCN(CC)C(=O)Cn1cc(SCC(=O)NC2CCCCC2)c2ccccc21	n	n	u	n	n	n
N#C/C(=N\Nc1cccc(Cl)c1)C(=O)c1ccccc1	u	16µM	u	n	u	23µM
Cc1cc(C)n(Cc2ccc(NC(=O)c3nn(C)cc3[N+](=O)[O-])cc2)n1	10µM	n	u	n	u	6.3µM
CCn1c(SCC(=O)Nc2ccccc2OC)nc2ccccc2c1=O	n	n	u	n	n	n
COc1ccc(C(=O)COC(=O)c2ccc(NC(=O)c3ccccc3)cc2)cc1	n	n	15µM	n	n	n
CCCN1CCC(=NNc2ccc(S(=O)(=O)N(CC)CC)cc2[N+](=O)[O-])CC1	8.2µM	u	12µM	n	u	5.8µM
Cc1cc2nc(-c3ccc(OCc4ccc(F)cc4)cc3)cc(C(F)(F)F)n2n1	x	n	n	n	n	x
CCN(c1cccc2ccccc12)S(=O)(=O)c1cccs1	n[9.24 µM]	n	n	n	u	n
c1ccc(-c2ccc(-c3nc(-c4cccnc4)no3)cc2)cc1	n	n	16µM	n	u	n
Oc1ccc(Cl)c(CN2CCN(c3ncc(Cc4ccccc4)cn3)CC2)c1	u	u	16µM	x	x	u
Cc1cccc(C)c1OCc1cc(=O)n2c(-c3ccccc3)csc2n1	x	n	n	n	10µM	x
O=C(c1ccccc1)c1ccc2ccccc2c1	n	n	n	n	n	n
O=C(Nc1cccc(C(=O)N2CCN(c3ccc(Cl)cc3)CC2)c1)c1nsc2ccccc12	x	n	u	n	n	x
CCOC(=O)c1c(C)[nH]c(C)c1S(=O)(=O)N(C)CC(=O)Nc1ccc(C)c(N(C)C)c1	x	n	n	n	n	x
Cc1nc(-n2nc(C)c(CCC(C)C)c2C)sc1C(=O)Nc1ccc(Br)cc1	x	n	n	n	n	x
O=C1C2CC=CCC2C(=O)N1Nc1ccccc1 (centres undefined)	21µM	n	n	n	n	u
N#CCn1c2ccccc2c2nc3ccccc3nc21	n	n	n	n	n	n
O=C(CSc1nc2cc(C(=O)NC3CCCC3)ccc2c(=O)n1CC1CCCO1)c1cccc(Cl)c1 (centres undefined)	x	n	n	n	n	x
COc1ccc(CNC(=O)c2cnn3c(C)c(Cc4c(F)cccc4Cl)c(C)nc23)cc1	x	u	n	n	n	x
O=C(CC1N=C2c3ccccc3N=C(SCc3cccc(Cl)c3)N2C1=O)NC1CCCCC1 (centres undefined)	x	n	n	n	u	x
Cc1cc(C(=O)CCl)c(C)n1CCc1ccc(Cl)cc1	14.6µM	u	u	17.8µM	u	8.2µM
CCN1CCN(c2ncnc3c2nnn3Cc2ccccc2)CC1	n	n	n	n	n	n
